Reference: PubChem BioAssay (NCI)
“And” between values parts separate entries of the source, which are not always exact repeats. Equal values may be shown once. Compounds without any hit were thinned out: in the full panel of roughly 83,000, 20% have a hit.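 Negative percent growth values reflect cell death: -40 means 40% of the cells present at the start died, and -100 means all died.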 A number with no mark means an inactive call. The source made the active and inactive calls. Rule for the calls: active = growth percent below 10; inactive = the rest.

Tested on: ACHN renal
Assay: NCI-60 one-dose screen, 48 h (100 = growth as untreated, 0 = no growth, -100 = all killed)
Details: 10 µM unless noted

SMILES	growth
N#Cc1ccc(/C=C/C(=O)c2ccccc2)cc1	112% and 92.9%
COc1ccc(COC=O)cc1	110%
O=[N+]([O-])c1ccc(N/N=C/C2CCCCCC2)c([N+](=O)[O-])c1	70.4%
COC(=O)C(Cc1cn(C(C)=O)c2ccccc12)P(=O)(OC)OC (configuration not stated)	100%
CCOCCC(=O)O	110%
Cc1ccc(N)cc1S(=O)(=O)O	101% and 118%
CCOC(=O)c1ccc(C(=N)N)cc1	126%
Cc1cc(-c2ccc(N=Nc3c(C)nn(-c4ccc(S(=O)(=O)O)cc4)c3O)c(C)c2)ccc1N=Nc1ccc(O)c(C(=O)O)c1	98%
CC(=O)c1cccc(OC(=O)c2ccccc2)c1	109%
O=C(O)/C=C/C=C/c1ccccc1	103% and 109%
CCOC(=N)c1ccc(C(=N)OCC)cc1	102%
CN(C)C(=N)N=C(N)N	92.8% and 115%
N=C(N=C(N)N)N1CCOCC1	103%
COc1cc([C@@H]2c3cc4c(cc3[C@H](O)[C@H]3COC(=O)[C@@H]23)OCO4)cc(OC)c1OC	25.2% and 31.8%
O=C1C=CC(=O)N1Cc1ccco1	5.76% (active)
S=c1ccc2ccccc2[nH]1	101% and 109%
Clc1ccc(/C=C/c2ccc3ccccc3n2)cc1	55.8% and 93.3% and 83%
